Source: PubChem BioAssay AID1117283 (Broad Institute, 2014)
Measured potencies and affinities stand elsewhere. Calls of active or inactive are those of the source.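 Rule for the calls: active = fluorescent signal decreased by at least 40%; inconclusive = no clear call, values can overlap the other calls; inactive = the rest, including activity opposite to the expected direction.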

Experiment: fibronectin fibrillogenesis inhibitors in fibroblasts, dose response, AH1F cells, Alexa488-fibronectin fluorescence, cherry-pick, set 2 (AID 1117283);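 note: AH1F fibroblasts given Alexa488-labelled fibronectin at 24 nM final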
Settings: Alexa488-fibronectin deposition fluorescence, overnight; series mostly up to 35 µM; activity change, negative = inhibition: at the top concentration

| SMILES | activity change, negative = inhibition |
| --- | --- |
| CO[C@H]1CN(C)C(=O)c2cc(NC(=O)Nc3ccc(Cl)c(Cl)c3)ccc2OC[C@@H](C)NC[C@H]1C | 6.57% (inactive) |
| O=C(Nc1ccc(Cl)cc1)N1C[C@H]2[C@@H](c3ccccc31)[C@H](CO)N2CC1CCCC1 | 0.835% (inactive) |
| COC(=O)C[C@@H]1CC[C@@H]2[C@H](COc3ccc(NC(=O)Cc4cccs4)cc3C(=O)N2C)O1 | 7.5% (inactive) |
| Cc1ccc(NC(=O)COC(=O)c2cc(Cl)ccc2[N+](=O)[O-])c(C)c1 | -7.04% (inactive) |
| CN(C)C(=O)c1ccc(-c2ccc3c(c2)[C@H]2[C@H](CCN2C(=O)c2ccc(F)cc2)[C@H](CO)N3C)cc1 | -3.09% (inactive) |
| C[C@H]1CN([C@@H](C)CO)C(=O)c2cc(NC(=O)C3CCCCC3)ccc2O[C@@H]1CN(C)Cc1ccc(-c2ccccc2)cc1 | -0.105% (inactive) |
| O=C(c1cccnc1)N1C[C@H]2[C@@H](c3ccccc31)[C@H](CO)N2CC1CCCC1 | 8.16% (inactive) |
| CO[C@H]1CN(C)C(=O)c2cc(NC(=O)Nc3cc(Cl)cc(Cl)c3)ccc2OC[C@H](C)NC[C@H]1C | -12.7% (inactive) |
| COC(=O)C[C@H]1CC[C@H]2[C@@H](COc3ccc(NC(=O)Cc4cccs4)cc3C(=O)N2C)O1 | -7.74% (inactive) |
| CO[C@@H]1CN(C)C(=O)c2ccc(NC(=O)Nc3ccc(Cl)c(Cl)c3)cc2OC[C@@H](C)NC[C@@H]1C | 14.5% (inactive) |
| N#C[C@@H]1[C@H](c2ccccc2C2=CCCCC2)[C@@H](CO)N1S(=O)(=O)c1ccccc1 | -6.78% (inactive) |
| Cc1cccc(NC(=O)Nc2ccc(S(=O)(=O)Nc3onc(C)c3C)cc2)c1 | -5.54% (inactive) |
| O=C(Nc1ccccc1F)N1C[C@H]2[C@@H](c3ccccc31)[C@H](CO)N2C(=O)C1CC1 | -11.4% (inactive) |
| C[C@H](CO)N1C[C@H](C)[C@H](CN(C)Cc2ccc(-c3ccccc3)cc2)Oc2ccc(NC(=O)CCCN(C)C)cc2C1=O | 8.61% (inactive) |
| COCC(=O)Nc1ccc2c(c1)C(=O)N(C)[C@@H]1CC[C@@H](CC(=O)NCc3ccccc3Cl)O[C@H]1CO2 | 18.1% [at 30 µM] (inactive) |
| C[C@H](CO)N1C[C@H](C)[C@H](CN(C)C)Oc2cc(C#C[C@@H](C)O)ccc2S1(=O)=O | 2.53% (inactive) |
| CN1CCN(C(=O)c2cccc(-c3cnc4cnc(-c5ccccc5Oc5ccccc5)cn34)c2)CC1 | 8.73% (inactive) |
| CN(C)C(=O)c1ccc(-c2ccc3c(c2)[C@@H]2[C@@H](CCN2C(=O)c2ccc(F)cc2)[C@H](CO)N3C)cc1 | 10.2% (inactive) |
| C[C@@H]1CN([C@@H](C)CO)C(=O)c2cc(-c3ccccc3)cnc2O[C@H]1CN(C)Cc1ccccc1 | 6.85% (inactive) |

| SMILES | activity change, negative = inhibition |
| --- | --- |
| O=C(NCCS(=O)(=O)N1CCN(c2ccc(F)cc2)CC1)c1ccc(Br)o1 | -8.57% (inactive) |
| COc1ccc(Cl)cc1NC(=O)CSc1nc(Nc2ccccc2)nc(N2CCOCC2)n1 | 27.7% (inactive) |
| O=C(Nc1ccccc1F)N1C[C@@H]2[C@H](c3ccccc31)[C@@H](CO)N2C(=O)C1CC1 | 0.595% (inactive) |
| Cc1c(NC(=O)c2ccc3nsnc3c2)cccc1[N+](=O)[O-] | 11.2% (inactive) |
| CCOC(=O)c1nnn(-c2ccc(OC)cc2)c1N | 2.85% (inactive) |
| CCS(=O)(=O)c1ncc(Cl)c(C(=O)Nc2ccc(S(=O)(=O)N3CCC(C)CC3)cc2)n1 | -6.19% (inactive) |
| CC1CN(C(=O)c2cc3c(=O)n4ccccc4nc3n2C)CC(C)O1 (configuration not stated) | -6.58% (inactive) |
| CO[C@H]1CN(C)C(=O)c2ccc(NC(=O)c3ccc(-c4ccccc4)cc3)cc2OC[C@H](C)NC[C@@H]1C | 40.8% (inactive) |
| CO[C@H]1CN(C)C(=O)c2cc(NC(C)=O)ccc2OC[C@@H](C)N(C(=O)CN2CCOCC2)C[C@H]1C | 1.65% (inactive) |
| CO[C@@H]1CN(C)C(=O)c2cc(NC(=O)Nc3ccc(Cl)c(Cl)c3)ccc2OC[C@@H](C)NC[C@@H]1C | 0.023% (inactive) |
| O=S(=O)(c1cccc(F)c1)N1CC[C@@H]2[C@H](CO)Nc3ccc(-c4cccc(F)c4)cc3[C@@H]21 | -7.96% (inactive) |
| CO[C@@H]1CN(C)C(=O)c2ccc(NC(=O)c3ccc(-c4ccccc4)cc3)cc2OC[C@H](C)NC[C@@H]1C | -8.9% (inactive) |
| CO[C@@H]1CN(C)C(=O)c2cc(NC(=O)Nc3ccc(Cl)c(Cl)c3)ccc2OC[C@H](C)NC[C@H]1C | 8.41% (inactive) |
| CO[C@H]1CN(C)C(=O)c2cc(NC(=O)Nc3cc(Cl)cc(Cl)c3)ccc2OC[C@@H](C)NC[C@@H]1C | 4.31% (inactive) |
| CO[C@@H]1CN(C)C(=O)c2cc(NC(=O)Nc3cc(Cl)cc(Cl)c3)ccc2OC[C@@H](C)NC[C@@H]1C | 7.38% (inactive) |
| C[C@@H]1CN([C@H](C)CO)C(=O)c2cc(NC(=O)C3CCCCC3)ccc2O[C@H]1CN(C)Cc1ccc(-c2ccccc2)cc1 | -2.89% (inactive) |
| COc1ccc(-c2csc(CCn3nc(C)cc3C)n2)cc1OC | -4.81% (inactive) |
| C[C@H]1CN([C@@H](C)CO)C(=O)c2cc(NC(=O)C3CCCCC3)ccc2O[C@H]1CN(C)Cc1ccc(-c2ccccc2)cc1 | 12.3% (inactive) |
